Each structure is given as a SMILES string. About 4,900 (1.5%) of roughly 330,000 compounds were called active.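 Rule for the calls: active = inhibition above the mean inhibition across the screen plus 3 SD (cut at about 25% in these data); inactive = the rest.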 The full list was thinned out, with actives kept by preference.

The target in this assay is Platelet-activating factor acetylhydrolase (Homo sapiens) (UniProt Q13093). Briefly: pPAFAH enzyme inhibitors, primary screen, biochemical, fluorescence polarization, human (AID 463082).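 Note: inhibitors block binding of the rhodamine activity-based probe so polarization drops; 0% = enzyme with DMSO and 100% = wells lacking pPAFAH.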 The note with it: recombinant pPAFAH, FP-rhodamine probe fluorescence polarization; at 3.39 µM; active compounds read high. (In general: Polarisation of emitted light reports the rotation of a fluorescent probe.)
Platelet-activating factor acetylhydrolase (Homo sapiens), sequence (Q13093 whole entry, looked up): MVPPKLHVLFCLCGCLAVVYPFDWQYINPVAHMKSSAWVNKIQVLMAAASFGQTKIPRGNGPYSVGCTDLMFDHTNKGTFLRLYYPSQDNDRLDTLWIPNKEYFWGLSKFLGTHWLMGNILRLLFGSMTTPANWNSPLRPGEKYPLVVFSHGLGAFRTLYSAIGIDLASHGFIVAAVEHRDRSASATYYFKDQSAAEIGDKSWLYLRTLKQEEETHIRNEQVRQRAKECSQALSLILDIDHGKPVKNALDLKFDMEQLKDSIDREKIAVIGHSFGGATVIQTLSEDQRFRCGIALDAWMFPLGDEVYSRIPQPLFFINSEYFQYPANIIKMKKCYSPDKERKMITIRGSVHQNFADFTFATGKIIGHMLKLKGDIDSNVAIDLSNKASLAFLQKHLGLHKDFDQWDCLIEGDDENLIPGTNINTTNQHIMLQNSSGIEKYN
By inhibition is commonly meant the relative decrease from the control value, in per cent. In the case of `CCC(=O)Nc1sc(C(=O)Nc2ccccc2)c(C)c1C(=O)OC`, the inhibition was 50.5% (active).
The same measure for `O=C(COC(=O)c1ccccc1Br)Nc1nnc(-c2ccccc2)o1`: 4.87% (inactive); for `COC(=O)c1onc(-c2c(OC)cc(OC)cc2OC)c1C(=O)OC`: -0.73% (inactive); for `COc1ccc(NC(C)=O)cc1NC(=O)CN1CCN(C2c3ccccc3-c3ccccc32)CC1`: 7.04% (inactive).
The same measure for `O=C(Cc1ccc(Br)cc1)NCCc1ccccc1`: -2.54% (inactive); for `CCN(CCCNC(=O)C1CCN(S(=O)(=O)c2cnc[nH]2)CC1)c1ccccc1`: -2.66% (inactive); for `Cn1c(NC(=O)c2ccco2)c(-c2ccccc2Cl)c(=O)c2ccccc21`: 1.1% (inactive).
Then `COc1ccc(/C=C/C(=O)c2cc(Br)ccc(=O)c2O)cc1`, with 40.7% (active).
With `O=C(CSc1ccc(-c2ccc(Br)cc2)nn1)NCC1CCCO1` (stereo unspecified), the inhibition is 3.46% (inactive).
Then `CC(C)(C)NC(=O)NC(=O)COC(=O)C1(C)CC1(Cl)Cl` (stereo unspecified), with 4.74% (inactive); and `C=CCN(N=Nc1cccc([N+](=O)[O-])c1)c1cccc([N+](=O)[O-])c1`, with 9.93% (inactive).
The same measure for `Oc1c(Br)cc(/C=N/NC(=S)NCC2CCCO2)cc1Br` (stereo unspecified): 35.5% (active).
Then `CC1Cc2ccccc2N1S(=O)(=O)c1cccc(C(=O)OCC(=O)N2CCOCC2)c1` (stereo unspecified), with 8.16% (inactive).
Turning to `O=[N+]([O-])c1cc(Cl)cc(/C=N/NC(=S)Nc2cc(S(=O)(=O)N3CCOCC3)ccc2Cl)c1O`, the inhibition was 36.5% (active).
The same measure for `CCCCNC(=O)C(C)N(CCN(C)C)C(=O)CCCN1C(=O)NC(c2ccc(Cl)cc2)C(C(=O)OCc2ccccc2)=C1C` (stereo unspecified): 8.55% (inactive); for `COCCN1C(=O)C(=O)/C(=C(/O)c2ccc(S(=O)(=O)N3CCCCC3)cc2)C1c1ccc(OC)c(OC)c1` (stereo unspecified): -2.4% (inactive); for `Cc1cccc(C)c1Nc1nnc(SCC(=O)Nc2sccc2C#N)s1`: 27.6% (active).
Then `Cc1cc(C)c(C(=O)CSc2nc(C)cc(=O)[nH]2)c(C)c1`, with 8.8% (inactive); and `CCC(=O)c1ccc(OCC(=O)Nc2ccc(N3CCCCC3)cc2)cc1`, with 3.34% (inactive).
The same measure for `Cc1c(C(=O)N/N=C/c2ccccc2)[nH]c2c([N+](=O)[O-])cccc12`: 2.71% (inactive); for `COc1cccc(N2CC(NS(=O)(=O)c3ccc(Cl)cc3)CC2=O)c1` (stereo unspecified): 9.38% (inactive); for `CC(=O)c1ccc(-c2nnc(CCC(=O)N(C)Cc3cnc4ccccn34)o2)s1`: 3.22% (inactive).
`Cc1ccc(S(=O)(=O)N2CCCCC2)cc1NC(=O)[C@@H]1CCCN1C(=O)c1cccs1`: the inhibition is 4.96% (inactive).
Then `CCCCn1c(N)c(N(CC(C)C)C(=O)c2cnc(C)cn2)c(=O)[nH]c1=O`, with 7.57% (inactive).
The same measure for `O=C(COC(=O)Cc1ccc(Br)cc1)Nc1ccc(N2CCOCC2)cc1`: 6.93% (inactive); for `Clc1ccccc1CSc1nnc(-c2ccco2)c(-c2ccco2)n1`: 74.6% (active); for `Cc1ccc(-c2cc(C(=O)NCc3cn(C)nc3C)c3cc(Br)ccc3n2)cc1`: 2.72% (inactive).
Regarding `CCN1C(=O)/C(=C2/Sc3ccccc3N2CCCS(=O)(=O)O)SC1=S`, the inhibition was 28.1% (active).
Then `Cc1cccc(C)c1N1CCN(S(=O)(=O)N2CCCCC2)CC1`, with 0.66% (inactive); and `CCc1cccc(C)c1NC(=O)COC(=O)CC1CCCC1`, with 31.2% (active).
Then `CC(=O)Nc1ccc(OCCC[n+]2cccc(C(=O)[O-])c2)cc1`, with -0.37% (inactive).
Then `CCOC(=O)C1=C(C)OC(N)=C(C#N)C1c1cncc(-c2ccc(F)cc2)c1` (stereo unspecified), with 2.24% (inactive); and `CCOc1cc(C(=O)N2CCc3cc(OC)c(OC)cc3C2)ccc1OC(F)F`, with 11% (inactive); and `CC(C)C(C)(C#N)NC(=O)CSc1nc2scc(-c3ccccc3)c2c(=O)[nH]1` (stereo unspecified), with 11.1% (inactive).
For `CC(=O)N1CCN(C(=O)C2(NC(=O)Nc3ccc(C)cc3)CCCCC2)CC1`, the inhibition is -3.87% (inactive).
Then `COc1ccccc1C(=O)Nc1ccc(Nc2ccccc2)cc1`, with 2.35% (inactive); and `CC(Nc1nc(C(F)(F)F)nc2ccccc12)c1cccs1` (stereo unspecified), with 28.4% (active).
The same measure for `CCOc1ccc(S(=O)(=O)NCCC(=O)NCC2CCCO2)cc1` (stereo unspecified): -0.87% (inactive).
With `O=C(COC(=O)CC1CC2CCC1C2)NC(=O)NC1CCCC1` (stereo unspecified), the inhibition is 2.89% (inactive).
Take `Cc1cc(-c2csc(N)n2)c(C)n1Cc1ccccc1`: the inhibition was 12.4% (inactive).
The same measure for `COc1ccc(-c2nn(-c3ccccc3)cc2/C=C\C(=O)Nc2ccc(C(=O)O)cc2)cc1`: -67.2% (inactive).
The same measure for `Cc1ccc(-c2noc(CSc3nnc(-c4ccncc4)n3-c3ccc(F)cc3)n2)cc1`: 61.4% (active).
The same measure for `COc1cc2c(C(=O)O)c(C)n(C)c2c2ccccc12`: 8.22% (inactive); for `O=C(c1ccco1)N(Cc1nc2ccccc2c(=O)[nH]1)C1CCCC1`: 2.71% (inactive); for `O=C(CCCN1C(=O)/C(=C/c2ccccc2)SC1=S)Nc1ccc(O)cc1`: 3.48% (inactive).
For `CCc1nc2sc(C(=O)O)c(N)c2c2c1CCCC2`, the inhibition is 1.17% (inactive).
The same measure for `CN(C)[C@@H]1C(=O)C(C(N)=O)=C(O)[C@@]2(O)C(=O)C3=C(O)c4c(O)ccc(Cl)c4[C@@H](O)[C@H]3C[C@@H]12`: 49.4% (active); for `CCCCN(C)CCC(=O)Nc1ccc(Cl)cc1`: 1.11% (inactive); for `Cc1ccc(N2NC(=O)/C(=C/C=C/c3ccco3)C2=O)cc1C`: 21.3% (inactive).
The same measure for `Cc1nc(CNS(=O)(=O)c2cc([N+](=O)[O-])ccc2C)cs1`: 1.89% (inactive).
Then `CCOC(=O)CSc1nnc(CNC(=O)c2cccs2)n1-c1cc(OC)ccc1OC`, with 4.54% (inactive); and `CCOc1ccc(C(C(=O)NCCOC)N(CCOC)C(=O)CCC(=O)Nc2ccccn2)cc1` (stereo unspecified), with 5.87% (inactive).
Consider `Cc1cccc(C(=O)Nc2ccc(C(=O)/C=C/c3cccs3)cc2)c1`, for which the inhibition was -9.49% (inactive).
The same measure for `Cc1cccc(NS(=O)(=O)c2ccc(C)c(C(N)=O)c2)c1`: 9.98% (inactive).
Turning to `O=C(COc1ccc(S(=O)(=O)NCCc2ccccc2)cc1)N1CCCC1`, the inhibition is 26.8% (active).
The same measure for `N#CC1(NC(=O)COC(=O)Cc2n[nH]c(=O)c3ccccc23)CCCCC1`: 0.43% (inactive).

These data come from PubChem BioAssay AID463082 (The Scripps Research Institute Molecular Screening Center, 2010).
